CHX counter: Cycloheximide Counterscreen for Small Molecule Inhibitors of Shiga Toxin. 300,000 compounds, 12% hits. AID 2314, 2010. cell reporter, cycloheximide protein synthesis inhibition counterscreen. max response, %; in the data active means max response mostly above about 13%, no sharp cut-off; inactive means mostly below about 14%; further: read at 38.3 µM for the half of the compounds with a filed dose; 0% is about no effect
Pf growth 96h: Primary qHTS for delayed death inhibitors of the malarial parasite plastid, 96 hour incubation; P. falciparum luciferase reporter growth, 96 h; Potency, µM (top dose mostly 28.7 µM), without a hit: at the highest dose activity change, negative = inhibition, hits mostly inhibitors; AID 504834, 2011; 320,000 compounds, 6.9% hits; further: potency means the concentration at half of the fitted maximal effect; on the % scale 0 is the no-effect control and ±100 the full control effect
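Erythrocytes infected with luciferase-expressing P. falciparum were dispensed at 2% hematocrit and 0.05% parasitemia (final), then incubated with compounds 96 hours at 37 C in 5% CO2. Luminescence after detection reagent addition reported growth.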
Shiga inhibitor: A qHTS for Small Molecule Inhibitors of Shiga Toxin; Vero cells, Shiga toxin protein synthesis inhibition reporter; inhibition, % at 38.7 µM; 290,000 compounds, 9.2% hits; in the data active means inhibition mostly above about 28%, no sharp cut-off; inactive means mostly below about 43%; further: 0% is about no effect
HCMV antiviral: qHTS Assay for inhibitors of the human cytomegalovirus (HCMV) | 410,000 compounds, 4.5% hits | HFF cells, HCMV-luciferase reporter, 72 h; hits give low values | activity change, negative = inhibition, % at 57.5 µM | AID 1259415, 2018; in the data active means activity change below about -60%; inconclusive means no clear call, values can overlap the other calls; inactive means above about -39%; further: on the % scale 0 is the no-effect control and ±100 the full control effect
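HFF cells seeded 16 h at 37C, treated with compounds, infected with luciferase-reporter HCMV at MOI 1 PFU/cell; luciferase read at 72 h post infection, normalized to buffer-only and Salinomycin controls.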
Pf growth 48h: Primary qHTS for delayed death inhibitors of the malarial parasite plastid, 48 hour incubation; P. falciparum luciferase growth in erythrocytes, 48 h; Potency, µM (titrated, usually from 28.7 µM), without a hit: at the top dose activity change, negative = inhibition, most hits filed as inhibitors; 310,000 compounds, 5.9% hits; further: potency means the concentration at half of the fitted maximal effect; on the % scale 0 is the no-effect control and ±100 the full control effect
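Firefly luciferase activity from engineered P. falciparum reports growth; inhibitors lower the luminescent signal. Cultures contained 2% hematocrit erythrocytes at 0.1% final parasitemia.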
An asterisk follows results filed as active; [ ] = dose if it differs, or a comment. Most compounds without a hit are left out; they make up all but 20% or so of the library. Unless noted, the call rests on the fitted dose curve; in most records, active means well fitted inhibition curve with a large enough effect; inconclusive means small, poorly fitted or top-dose-only effect, or another doubt; inactive means no such curve, though single readings can be large or run the other way.

What do the screens show for `c1ccc(-c2nc3nc4ccccc4nc3n2CC2CCCO2)cc1` (centres undefined)?
CHX counter: 30*; Pf growth 96h: -13%; Shiga inhibitor: 30; HCMV antiviral: 27; Pf growth 48h: 15%

How did COc1ccc(CCNC(=O)CCn2c(=O)c3ccccc3n(CC(=O)Nc3ccc(C)cc3C)c2=O)cc1OC do in these assays?
HCMV antiviral: -6

What do the screens show for `COc1ccc(Nc2ccc(Cl)nn2)cc1`?
CHX counter: 15*; Pf growth 96h: 1%; Shiga inhibitor: 54; HCMV antiviral: -17

Results for O=C(NCC1CC1)Nc1cccc(C(F)(F)F)c1 ?
CHX counter: 3; Pf growth 96h: -2%; Shiga inhibitor: 17; HCMV antiviral: -29; Pf growth 48h: -1%

Results for O=C(CCNC(=O)c1ccc([N+](=O)[O-])cc1)Nc1ccc(F)c(F)c1F ?
CHX counter: -7; Pf growth 96h: 33%; Shiga inhibitor: -3; HCMV antiviral: -25; Pf growth 48h: 10%

How did CC12COC3(C(=O)NCCc4ccccc4)CC1CCC32C (centres undefined) do in these assays?
CHX counter: 50*; Pf growth 96h: 0.0029µM*; Shiga inhibitor: 56*; HCMV antiviral: 0; Pf growth 48h: 17%

Results for Cc1ccc(N2CCN(/N=C/c3ccccc3)CC2)cc1 ?
CHX counter: -2; Pf growth 96h: 25%; Shiga inhibitor: 4; HCMV antiviral: -10; Pf growth 48h: 19%

How did CCOC(=O)c1nn2c(C(F)(F)F)cc(-c3ccc(OC)cc3)nc2c1Br do in these assays?
CHX counter: -3; Pf growth 96h: inconclusive; Shiga inhibitor: -4; HCMV antiviral: -14; Pf growth 48h: 26%

What do the screens show for `CCOC(=O)c1ccc(NC(=O)c2nc[nH]c2C(=O)N(C)Cc2ccccc2)cc1`?
CHX counter: 6; Pf growth 96h: inconclusive; Shiga inhibitor: -2; HCMV antiviral: -2; Pf growth 48h: inconclusive

What do the screens show for `C=CCOc1ccc(C(=O)Nc2ccccc2C(=O)NCc2cccnc2)cc1`?
CHX counter: -2; Pf growth 96h: 12%; Shiga inhibitor: -7; HCMV antiviral: -15; Pf growth 48h: 12µM*

How did CN(CCc1ccccc1)C(=O)c1ccc(NC(=O)Cc2ccc(NC(=O)C3CCN(S(=O)(=O)c4cccc([N+](=O)[O-])c4)CC3)cc2)cc1 do in these assays?
HCMV antiviral: -9

What do the screens show for `COc1cc(S(=O)(=O)N(Cc2cccs2)CC2CCCO2)ccc1-n1cnnn1` (centres undefined)?
CHX counter: -2; Pf growth 96h: 4.1µM*; Shiga inhibitor: 5; HCMV antiviral: -8; Pf growth 48h: -18%

Results for O=c1[nH]c(=O)n(Cc2ccccc2)c2nc(-c3ccco3)cc(C(F)(F)F)c12 ?
CHX counter: -3; Pf growth 96h: 5.9µM*; Shiga inhibitor: -3; HCMV antiviral: 58; Pf growth 48h: inconclusive

What do the screens show for `FC(F)(F)c1ccc(Nc2nnnc3ccccc23)cc1`?
CHX counter: 21*; Pf growth 96h: 1.5µM*; Shiga inhibitor: 36; HCMV antiviral: -29; Pf growth 48h: 1.3µM*

Results for Cc1[nH]c2ccccc2c1C(=O)C(C)OC(=O)c1ccc(NC(=O)CC#N)cc1 (centres undefined) ?
Pf growth 96h: 3.3µM*; HCMV antiviral: 8; Pf growth 48h: 3.7µM*

What do the screens show for `COCC(=O)Nc1nnc(COc2ccc(Cl)cc2)s1`?
CHX counter: 20*; Pf growth 96h: 16%; Shiga inhibitor: 73*; HCMV antiviral: -1; Pf growth 48h: 18%

How did CCn1cc(C(=O)O)c(=O)c2cnc(N3CCCC3)nc21 do in these assays?
Pf growth 96h: -24%[12.8 µM]; Pf growth 48h: -18%[12.8 µM]

What do the screens show for `O=[N+]([O-])c1ccc2nc(-c3ccc(OC(F)F)cc3)cn2c1`?
CHX counter: 45*; Pf growth 96h: 88%; Shiga inhibitor: 73*; HCMV antiviral: inconclusive; Pf growth 48h: 143%

What do the screens show for `CC(=O)c1cc(C#N)c(SCc2ccc([N+](=O)[O-])cc2)nc1C`?
CHX counter: -2; Pf growth 96h: inconclusive; Shiga inhibitor: -12; HCMV antiviral: 7; Pf growth 48h: 16%

What do the screens show for `CCCCNc1nc2c(c(=O)[nH]c(=O)n2C)n1CCCc1ccccc1`?
HCMV antiviral: 3

Results for CCC(=O)NNc1ncnc2ccccc12 ?
CHX counter: 1; Pf growth 96h: 28%; Shiga inhibitor: -9; HCMV antiviral: 63; Pf growth 48h: 23%

How did COc1cc(/C=C(\C#N)C(=O)N2CCCCC2)ccc1O do in these assays?
CHX counter: 2; Pf growth 96h: inconclusive; Shiga inhibitor: 5; HCMV antiviral: -19; Pf growth 48h: inconclusive

What do the screens show for `CCCCSc1nnc(-c2ccccc2N)c(=O)[nH]1`?
CHX counter: 28*; Pf growth 96h: 80%; Shiga inhibitor: 77*; HCMV antiviral: 9; Pf growth 48h: 30%

What do the screens show for `CCOC(=O)c1[nH]c2ccccc2c1NC(=O)c1ccc(S(=O)(=O)N2CCCCC2)cc1`?
CHX counter: -5; Pf growth 96h: 9.3µM*; Shiga inhibitor: -11; HCMV antiviral: -21; Pf growth 48h: inconclusive

How did CCCCCC(=O)N1C[C@@H](O)[C@H](n2cc(COC(=O)c3ccccc3)nn2)C[C@@H]1c1ccc(OC)cc1 do in these assays?
HCMV antiviral: 7

What do the screens show for `CC(=O)c1cccc(NS(=O)(=O)c2ccc(N/C=C\C(=O)c3ccc(C)cc3)cc2)c1`?
CHX counter: 13; Pf growth 96h: inconclusive; Shiga inhibitor: 15; HCMV antiviral: -2; Pf growth 48h: inconclusive

Results for COc1ccccc1N1CCN(C(=O)/C=C/c2ccccc2)CC1 ?
CHX counter: 15; Pf growth 96h: 108%; Shiga inhibitor: 19; HCMV antiviral: -19; Pf growth 48h: inconclusive

How did C/C=C\C(=O)N(CC)c1ccccc1C do in these assays?
Pf growth 96h: 4%[12.8 µM]; Pf growth 48h: -12%[12.8 µM]

How did CCOC(=O)[C@]12Cc3cc4ccccc4cc3[C@H]1N(Cc1ccccc1)C(=O)c1cc(OC)ccc12 do in these assays?
HCMV antiviral: -91*

How did COc1ccc(-c2noc(N(C)CC(=O)Nc3cccc(C(F)(F)F)c3)n2)cc1 do in these assays?
CHX counter: 21*; Pf growth 96h: 6%; Shiga inhibitor: 36; HCMV antiviral: 36; Pf growth 48h: 80%

How did Cn1c(/C=N/O)nc2ccccc21 do in these assays?
CHX counter: 12; Pf growth 96h: 27%; Shiga inhibitor: 19; HCMV antiviral: -36; Pf growth 48h: 29%

What do the screens show for `COCCn1cnc2c1c(=O)n(CC(=O)NC1CCCCC1)c(=O)n2Cc1ccccc1`?
HCMV antiviral: -39

What do the screens show for `O=C(Cc1cccs1)Nc1nc(-c2ccc(F)cc2F)cs1`?
CHX counter: 12; Pf growth 96h: inconclusive; Shiga inhibitor: 53; HCMV antiviral: 0

Results for Cc1ccc(Cn2cc(-c3ccccc3)nn2)cc1 ?
CHX counter: 57*; Pf growth 96h: 146%; Shiga inhibitor: 86*; HCMV antiviral: 12; Pf growth 48h: 97%

Results for Cn1c(C=O)c(C#Cc2ccccc2)c2ccccc21 ?
Pf growth 96h: inconclusive; HCMV antiviral: 21; Pf growth 48h: 12µM*
